Bead autofluor – compound fluorescence in toxin protease inhibitor counterscreen; compound autofluorescence counterscreen, microsphere flow cytometry; hits give high values; fluorescence intensity (test concentration not listed); actives 3.1% (n = 360,000); AID 624483; in the data active = fluorescence intensity above about 16000; inconclusive = no clear call, values can overlap the other calls
BoNT A protease – BoNT/A light chain protease inhibitors, primary screen, biochemical, flow cytometry, MLPCN library; Botulinum neurotoxin type A light chain protease (Clostridium botulinum A str. ATCC 3502); multiplex microsphere protease substrate cleavage; inhibition, % at 10 µM; actives 0.17% (n = 360,000); AID 588499, 2011; note: plate controls were buffer without enzyme for full effect and enzyme alone for no effect
MazEF act – activators of E. coli MazEF toxin-antitoxin RNase, primary screen, biochemical, fluorescence, uHTS; activation, % at 20 µM; Endoribonuclease toxin MazF (Escherichia coli (strain K12)), P0AE70; AID 504720, 2011; actives 0.32% (n = 350,000); FAM/BHQ RNA-DNA oligo cleavage fluorescence, 5 h; in the data active = activation above about 50%
Target sequence (P0AE70 whole entry, looked up): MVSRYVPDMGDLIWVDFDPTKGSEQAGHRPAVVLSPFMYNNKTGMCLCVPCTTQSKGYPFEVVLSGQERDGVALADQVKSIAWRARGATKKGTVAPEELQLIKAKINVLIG
DUSP3 inh – VHR1 phosphatase inhibitors, primary screen, biochemical, absorbance, uHTS; Dual specificity protein phosphatase 3 (Homo sapiens), P51452; recombinant VHR phosphatase, pNPP absorbance; inhibition, % at 13.3 µM; actives 0.52% (n = 290,000); in the data active = inhibition above about 50%
Target sequence (P51452 whole entry, looked up): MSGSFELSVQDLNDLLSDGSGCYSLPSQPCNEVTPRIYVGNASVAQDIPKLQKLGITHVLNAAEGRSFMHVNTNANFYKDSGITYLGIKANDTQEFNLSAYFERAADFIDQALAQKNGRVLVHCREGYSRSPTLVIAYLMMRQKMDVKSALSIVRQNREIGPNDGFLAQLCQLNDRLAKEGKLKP
Anthrax LF prot – Bacillus anthracis LF protease inhibitors, primary screen, biochemical, multiplex microsphere, MLPCN library; Lethal factor (Bacillus anthracis), P15917; multiplex microsphere protease cleavage assay; inhibition, % at 10 µM; actives 0.12% (n = 360,000); AID 588501, 2011; note: plate controls were buffer without enzyme for full effect and enzyme alone for no effect
BoNT-F LC inh – BoNT/F light chain protease inhibitors, primary screen, biochemical, flow cytometry, MLPCN library | Botulinum neurotoxin type F light chain protease (Clostridium botulinum) | Multiplex microsphere protease cleavage assay | actives 0.22% (n = 360,000) | inhibition, % at 10 µM; in the data active = inhibition above about 35%, passing the limit was not always enough; inconclusive = no clear call, values can overlap the other calls; note: plate controls were buffer without enzyme for full effect and enzyme alone for no effect
* hit, by the source's call; i = inactive; ? = inconclusive; nt = not tested or not shown. In the library only some 4.1% were active in any assay of this set; here they are far more common. Cut-off read from the data, not from the text of the source, unless noted: active = inhibition above about 30%; inconclusive = no clear call, values can overlap the other calls; inactive = below that.

SMILES	Bead autofluor	BoNT A protease	MazEF act	DUSP3 inh	Anthrax LF prot	BoNT-F LC inh
CN1/C(=C\C(=S)NC(=O)c2ccccc2Cl)C(C)(C)c2ccccc21	4289	38.3*	10.2	4.5	17.5	2.0
OC[C@H]1O[C@@H](c2nc(-c3ccc4[nH]ccc4c3)no2)[C@H](O)[C@@H](O)[C@H]1O	3740	0.3	nt	nt	4.5	4.7
Nc1nnc(-c2ccc(F)cc2)s1	8383	-0.5	-10.0	17.8	3.1	-8.8
COC(=O)c1sc(NC(=S)NC(=O)c2ccccc2)nc1C	2626	-0.3	5.8	31.5	-0.3	-5.9
CCOc1ccc(N2CC(C(=O)NCCCc3ccccc3)CC2=O)cc1 (stereo not drawn)	4984	2.5	-17.1	nt	1.9	-2.3
CCNC(=O)N(C)[C@H]1C[C@H]2c3[nH]c4ccccc4c3CCN2C[C@H]1[C@H](C)O	5598	1.0	nt	nt	0.4	-2.7
CC1/C(=N/O)CC(c2ccccc2)N(C)C1c1ccccc1 (stereo not drawn)	5753	0.1	1.8	13.3	-1.2	-2.0
COc1ccc(-c2cc(N)n(S(=O)(=O)c3c(F)c(F)c(F)c(F)c3F)n2)cc1OC	16388*	?	-4.0	22.1	0.5	-1.4
CCOc1ccc(-c2nnc3n2N=C(c2ccc(OC)cc2)CS3)cc1	19797*	6.3	10.4	7.3	3.7	10.5
CCCC1(c2ccccc2)NC(=O)N(CC(=O)Nc2cc(C)ccc2OC)C1=O (stereo not drawn)	5454	0.1	12.3	2.1	-2.2	1.0
COCC(C)NC(C(=O)Nc1ccc(C)c(Cl)c1)c1ccccc1 (stereo not drawn)	21763*	?	1.9	-1.3	-3.1	0.7
O=C(Nc1cccnc1)c1ccc2c(c1)C(=O)N(Cc1cccnc1)C2=O	23004*	-0.5	3.3	7.2	-0.7	-2.1
CCCCCCCn1c(=N)n(CC(=O)c2ccco2)c2ccccc21	?	8.4	23.8	10.8	71.8*	i
CCCCSc1nc(N)c(C#N)c(-c2cccs2)c1C#N	19876*	3.2	13.6	2.9	-0.6	1.6
COc1cc(CNc2ncnc3c2ncn3[C@H]2CN(Cc3ccccc3)C[C@@H](COC(C)=O)O2)cc(OC)c1OC	2987	-0.5	nt	nt	-4.4	2.4
O=C(CNC(=O)c1ccccc1)OC(C(=O)c1ccccc1)c1ccccc1 (stereo not drawn)	2528	-0.7	-3.1	7.6	-1.5	-2.2
CCNC(=O)C1(C)CCCN1C(=O)c1ccc(C#N)cc1 (stereo not drawn)	3806	-0.1	nt	nt	-0.3	-2.6
COc1cc(-c2coc3c(C(=O)NCc4ccccc4)cccc23)ccc1O	3771	-0.2	nt	nt	-1.7	1.9
Cc1ccc(C2/C(=C(/O)c3ccccc3)C(=O)C(=O)N2CCN2CCOCC2)o1 (stereo not drawn)	20379*	0.6	-0.1	31.1	-1.7	0.6
COc1cccc(NP(=O)(Oc2ccc(Cl)cc2)Oc2ccc(Cl)cc2)c1	2247	-0.6	-12.4	4.7	-0.5	-3.9
CCc1c(C)sc(NC(=O)CSc2nc3c(c(C(F)(F)F)n2)CCc2ccccc2-3)c1C#N	21133*	-3.7	-2.9	-5.4	-0.8	-3.2
COc1ccc(C2=NOC(C(=O)Nc3ccc(C)cc3)C2)cc1OC (stereo not drawn)	21677*	1.9	1.4	33.3	2.6	3.2
CCCN1CCN(C(=O)Nc2ccc(C(=O)OCC)cc2)CC1	20252*	0.2	4.9	10.4	-1.5	-1.1
COc1ccc(-c2nnc3sc(COc4ccccc4)nn23)cc1	20311*	-2.2	8.3	41.4	-4.8	-4.7
COc1ccc(NS(=O)(=O)c2ccc(N3CCCCC3)c(N)c2)cc1	3933	-0.4	4.4	nt	-3.6	0.4
O=C(O)c1ccc(N2C(=O)CC(N3CCN(c4ccc(Cl)cc4)CC3)C2=O)cc1 (stereo not drawn)	3771	0.1	-0.3	-22.7	-8.6	?
CCOC(=O)C1=C(C)Nc2sc(C(=O)c3ccc(OC)cc3)c(N)c2C1c1ccc(C(=O)OC)cc1 (stereo not drawn)	9298	29.8*	3.7	-0.8	21.4	11.6
Cc1ccc(-c2csc(NC(=O)CSc3nc4ccccc4c(=O)n3CCCN(C)C)n2)cc1	4414	-1.3	0.2	-6.4	-7.8	-2.7
CCOC(=O)/C(C#N)=C1\Nc2ccccc2N=C1N(CC(C)C)CC(C)C	9201	37.5*	-46.6	18.8	27.1	30.0
